One compound from ChEMBL document CHEMBL4513139, “CO-ADD screening of University of Strathclyde (UK) compounds” can be followed below.

For one assay, the system named is Staphylococcus aureus. The note with it: Concentration 32 ug.mL-1; ASSAY_TEST Inhibition of Bacterial Growth; detection method Absorption (OD600); MEDIA CAMHB; plate type 384well; NBS; CORNING #3640; time 18 hr.
A further assay deals with Escherichia coli. Particulars: Concentration 32 ug.mL-1; ASSAY_TEST Inhibition of Bacterial Growth; detection method Absorption (OD600); MEDIA CAMHB; plate type 384well; NBS; CORNING #3640; time 18 hr.

Results with a measured potency or affinity are listed apart.

As to `CCOP(=O)(OCC)C(Cc1cn(Cc2cnc(C)nc2N)nn1)C(=O)O.O=C(O)C(F)(F)F` (configuration not stated), the figures for the Inhibition with Staphylococcus aureus and in the assay on Escherichia coli were 18.42% and -15.56%, respectively.

As usually defined, the Inhibition is the change of the read-out against control, counted positive when it falls.
